Assay outcomes deposited in PubChem by National Center for Advancing Translational Sciences (NCATS).
Only some compounds are listed: those with a hit (about 11% of all), similar ones and a draw of the others.
Gal4-VP16 FLuc: Gal4-VP16 reporter inhibition counter-screen. Drosophila S2 Gal4-VP16 UAS-luciferase, luminescence, 20 h. Potency, µM (highest dose often 53.6 µM), inactives show top-dose activity, negative = inhibition, most hits filed as inhibitors. 3.5% of 310,000 active;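 further: Gal4-VP16 expression switched on by copper sulfate through the metallothionein promoter; potency means the concentration at half of the fitted maximal effect; on the % scale 0 is the no-effect control and ±100 the full control effect; nearly all actives have a fitted effect of over 50% in size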
MCF10A rerep: DNA re-replication induction in MCF 10a cells. MCF 10A DNA re-replication, Hoechst nuclear intensity, 48 h. Potency, µM (series often up to 46.1 µM), without a hit: top-dose activity, positive = re-replication, usual class: activators. 2.9% of 350,000 active. AID 624296; further: potency means the concentration at half of the fitted maximal effect; % of control where 0% means no effect; nearly all actives have a fitted effect of over 50% in size
RORg inh: inhibitors of mouse ROR gamma transcriptional activity. P51450. Drosophila S2 Gal4-RORgamma UAS-luciferase reporter, 20 h. Potency, µM (top dose mostly 53.6 µM), inactives show at the highest dose activity change, negative = inhibition, most hits filed as inhibitors. 5.4% of 310,000 active. AID 2551; further: potency means the concentration at half of the fitted maximal effect; on the % scale 0 is the no-effect control and ±100 the full control effect; nearly all actives have a fitted effect of over 60% in size
Target sequence (P51450 whole entry, looked up, the tested form may be a part): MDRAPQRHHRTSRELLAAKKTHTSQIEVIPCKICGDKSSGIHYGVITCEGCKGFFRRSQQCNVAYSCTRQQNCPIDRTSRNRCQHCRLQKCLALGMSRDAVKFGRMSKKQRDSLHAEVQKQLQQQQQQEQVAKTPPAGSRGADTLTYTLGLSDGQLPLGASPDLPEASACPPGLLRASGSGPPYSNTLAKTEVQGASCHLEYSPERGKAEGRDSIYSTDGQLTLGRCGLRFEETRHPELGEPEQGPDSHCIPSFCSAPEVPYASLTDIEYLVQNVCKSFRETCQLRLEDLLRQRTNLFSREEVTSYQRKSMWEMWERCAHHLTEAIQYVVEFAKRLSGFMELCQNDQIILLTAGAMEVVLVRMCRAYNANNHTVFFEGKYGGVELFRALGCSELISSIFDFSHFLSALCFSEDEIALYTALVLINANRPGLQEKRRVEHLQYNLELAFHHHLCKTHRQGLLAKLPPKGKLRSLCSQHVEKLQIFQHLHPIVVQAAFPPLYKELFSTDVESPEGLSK
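A Gal4/UAS one-hybrid system in insect cells: metallothionein-promoter Gal4–ROR gamma fusion plus Photinus luciferase reporter. Copper sulfate 700 uM final, 20 hr ambient incubation, luminescent detection after 10 min with reagent.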
SW480 rerep: DNA re-replication induction in SW480 cells; AID 624297; SW480 DNA re-replication, Hoechst DNA content imaging, 48 h; Potency, µM (series often up to 46.1 µM), for the others: at the top dose re-replication activation, most hits filed as activators; 1.8% of 340,000 active; further: potency means the concentration at half of the fitted maximal effect; % of control where 0% means no effect; nearly all actives have a fitted effect of over 55% in size
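Per well, 250 cells were exposed to pinned compound for 48 hr. Nuclear DNA was visualised with Hoechst (40 min, 37 C) and total object intensity recorded by fluorescence scanning.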
IL-1B inflam inh: inflammasome signaling inhibition, IL-1 beta readout; THP-1 LPS/ATP IL-1B secretion, AlphaLISA, 16 h; active compounds read low; activity change, % at 57.5 µM; 4.7% of 360,000 active; AID 743279; in the data active means activity change below about -50%; inconclusive means mostly about -30% to -49%; further: on the % scale 0 is the no-effect control and ±100 the full control effect
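Secreted IL-1B measured by AlphaLISA bead assay after 16 h compound exposure of THP-1 cells; compounds (final up to 57.5 uM) added 1 h before LPS (250 ng/mL) and ATP (1.25 mM) stimulation; lower signal means less secretion.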
Starred values were filed as active, the others as inactive; ? = inconclusive; / = not tested or not shown; [ ] = dose if it differs, or a comment. Unless noted, the call rests on the fitted dose curve; in most records, active means well fitted curve in the direction sought with a large enough effect; inconclusive means small, poorly fitted or top-dose-only effect, or another doubt; inactive means no such curve, though single readings can be large; an effect the other way counts as inactive or inconclusive.

SMILES	Gal4-VP16 FLuc	MCF10A rerep	RORg inh	SW480 rerep	IL-1B inflam inh
O=C(CN(Cc1ccc(F)cc1)C(=O)CNS(=O)(=O)c1ccccc1)NCc1ccco1	-13%	-1%	15%	-6%	-7
O=C1c2ccccc2C(c2nnnn2C2CCCCC2)N1CCc1ccc(O)cc1 (centres undefined)	/	/	/	/	33
Cc1cccc(-n2ncc3c(N4CCCC4)ncnc32)c1	?	2%	?	-3%	-7
c1ccc(CNc2c(C3CCNCC3)nc3scc(-c4ccccc4)n23)cc1	/	/	/	/	-22
COc1cccc(NC(=O)c2sc3nc(N4CCOCC4)c4c(c3c2N)CCCC4)c1	27%	2.3µM*	20%	8%	-6
CC(Nc1nc(N2CCNCC2)nc2ccccc12)c1ccccc1 (centres undefined)	2%	46%	-37%	13%	-104*
O=C(Nc1ccc2[nH]ccc2c1)c1ccc(F)cc1	?	3%	11µM*	2%	-14
COc1cc2c(cc1NC(=O)COCC(=O)O)oc1ccccc12	-10%	7%	2%	2%	-2
COCCNC(=S)NCCCNc1nc2cc3c(cc2cc1C#N)OCO3	6%[0.365 µM]	-6%	?	-1%	33
COCCn1nnnc1C(c1ccc(OC)cc1OC)N1CCN(c2ccccc2)CC1 (centres undefined)	-7%	3%	-19%	22%	1
CCC(C)c1ccc(NC(=S)NCCn2cc(Br)cn2)cc1 (centres undefined)	11µM*	0%	2.2µM*	-1%	-52*
COc1ccc(/C=N/n2cnc3c([nH]c4ccc(F)cc43)c2=O)cc1CN1CCCC1	11µM*	?	-80%	-2%	33
Cc1cc(-c2ccc(C)c(S(=O)(=O)NCCCN3CCCCCC3)c2)on1	5%	7%	-2%	21%	-51*
C#CCOCCOCCOCCNc1nc(N2CCN(C(=O)CCCCCCCCCCNC(=O)[C@H](CCCCN)n3cc(CCO)nn3)CC2)nc(N2CCN(C(=O)CCCCCCCCCCNC(=O)[C@H](CCCCN)n3cc(C[C@@H](C)CC)nn3)CC2)n1	/	?	/	-6%[9.22 µM]	-20
O/N=C1/CCc2cccc3cccc1c23	1%	-2%	38%	-7%	16
CN(Cc1nc2ccccc2c(=O)[nH]1)c1ccccc1	-5%	7%	39%	-1%	20
O=C(CN1C(=O)CS/C1=C\c1nc(-c2ccc(Cl)cc2)cs1)Nc1cccnc1Cl	9%	?	-12%	?	0
CCOC(=O)c1c(CSc2ccccc2)n(C)c2cc(Br)c(O)c(CN(C)C)c12	-5%	20%	2%	?	-86*
CCCCC(=O)/C=C/n1c(=S)oc2ccccc21	?	2.9µM*	?	6.5µM*	-101*
COC(=O)C1=C(C)Nc2[nH]c(=S)[nH]c(=O)c2C1c1ccc(OC)cc1 (centres undefined)	-8%	5%	-7%	-14%	7
CCOc1ccc(N2CC(C(=O)Nc3cccc(C(=O)NC4CC4)c3)CC2=O)cc1 (centres undefined)	/	-6%	/	-7%	6
COc1ccc2nc(C)cc(SCC(=O)N/N=C/c3ccc(O)cc3O)c2c1	?	6.5µM*	18µM*	?	?
N#CCCCCn1ccc(NC(=O)c2ccc(Cl)cc2O)n1	/	1%	/	-9%	-3
CCNc1ccc(Br)cc(C(=O)/C=C/c2ccc3c(c2)OCO3)c1=O	-6%	18µM*	-20%	?	-12
CCC(=O)OCC(=O)[C@@]1(OC(=O)CC)[C@@H](C)C[C@H]2[C@@H]3CCC4=CC(=O)C=C[C@]4(C)[C@@]3(Cl)[C@@H](O)C[C@@]21C	/	11%	/	?	-58*
Cc1cccc(OCC(=O)N2CCN(c3nnc(-c4ccccc4)c4ccccc34)CC2)c1	-18%	3%	38%	-3%	-22
COC(=O)CCC(=O)OC	-1%	?	-3%	4.6µM*	4
Cc1ccc(CN2C(=O)C[C@@H](NC(=O)OCC3c4ccccc4-c4ccccc43)C/C=C\C2c2ccc(C)cc2)cc1 (some centres undefined)	/	4%	/	?	-65*
Cc1cccc(NC(=O)COc2ccc(Br)cc2/C=N/O)c1	5µM*	?	5.6µM*	20%	-1
